An excerpt weighted towards active compounds, which were near 2.8% of everything screened.
HSV augment – enhancers of HSV replication in host cells, fold increase, host cell viability. 0.005% of 220,000 active. HSV replication augmentation in cells. maximum fold increase. AID 1956, 2009; in the data active = maximum fold increase above about 1.5; inconclusive = no clear call, values can overlap the other calls; tested in PC3 cells
Wee1 degr inh – Wee1 degradation inhibitors, primary screen, cell-based, HeLa, Wee1K328M-luciferase, luminescence. HeLa Luc-Wee1K328M stability; 100% = proteasome inhibitor MG132 effect. reporter increase, % at 5 µM. 1.2% of 220,000 active;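 active = activation above the mean of all tested compounds plus 3 SD, set per screening run, cut at about 8.8% in these data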;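 note: cells exposed to compound for 20 h before luminescence read; 0% = DMSO alone and 100% = MG132 at 30 µM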
EP2 antag – human EP2 receptor antagonists, primary screen, TR-FRET cAMP, C6 glioma cells. C6 glioma cells expressing human EP2; cells stimulated with saturating PGE2. 0.52% of 260,000 active. AID 1422, 2008. inhibition, % at 25 µM. Prostaglandin E2 receptor EP2 subtype (Homo sapiens), P43116;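 active = percent inhibition above 40 after rounding to a whole number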;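 note: rat C6 glioma host cells with rolipram phosphodiesterase inhibitor present; the protocol text gives 20 µM as final concentration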
EP2 modulator – EP2 receptor modulators, cAMP readout, primary screen, cell-based, HTRF cAMP, PGE2 stimulation. induction, % at 25 µM. EP2-expressing cells, cAMP HTRF FRET, PGE2 co-stimulation. 0.83% of 260,000 active. Prostaglandin E2 receptor EP2 subtype (Homo sapiens), P43116. AID 940, 2007;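 active = compounds whose cAMP rise, as percent of the full-agonist control response, exceeds 60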;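 note: rat C6 glioma line stably carrying human EP2 under a CMV promoter; the protocol text gives 20 µM as final concentration; 100% = response of wells given 1 µM PGE2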
NCF1 inh – p47phox/p22phox peptide binding inhibitors, primary screen, biochemical, uHTS, NADPH oxidase regulatory subunit | Neutrophil cytosol factor 1 (Homo sapiens), P14598 | fluorescence polarization, 2 h | inhibition, % at 24.7 µM | 0.53% of 220,000 active | AID 1274, 2008;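 active = inhibition above about 30%, limit read from the data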;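 note: 0% = p47phox with labelled peptide and 100% = labelled peptide alone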
Target sequence (P14598 whole entry, looked up): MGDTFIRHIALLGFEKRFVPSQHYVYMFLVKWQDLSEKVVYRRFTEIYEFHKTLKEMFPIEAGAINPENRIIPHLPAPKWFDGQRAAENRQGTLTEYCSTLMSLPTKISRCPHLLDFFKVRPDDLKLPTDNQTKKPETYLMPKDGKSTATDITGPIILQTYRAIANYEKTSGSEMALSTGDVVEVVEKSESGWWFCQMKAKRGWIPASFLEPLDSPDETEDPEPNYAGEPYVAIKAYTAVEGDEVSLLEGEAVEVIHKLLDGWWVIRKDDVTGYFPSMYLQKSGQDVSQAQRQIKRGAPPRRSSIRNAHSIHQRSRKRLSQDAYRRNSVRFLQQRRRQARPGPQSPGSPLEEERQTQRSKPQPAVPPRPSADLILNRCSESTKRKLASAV
Furin inh – human furin inhibitors, primary screen, biochemical, fluorescence intensity. P09958. purified furin, fluorogenic substrate cleavage. inhibition, % at 20 µM or 30 µM. 0.061% of 220,000 active; in the data active = inhibition above about 25%
* marks the source's active call; other numbers are inactive results; i = inactive; ? = inconclusive; / = not tested or not shown; ! = a repeat was not active.

SMILES	HSV augment	Wee1 degr inh	EP2 antag	EP2 modulator	NCF1 inh	Furin inh
Cc1cc(Nc2ccc(N=Nc3ccc(O)c4ncccc34)cc2)nc(C)n1	/	/	45*	17	/	/
Cc1ccc(-c2csc(N/N=C/c3ccco3)n2)cc1	i	0	4	-5	-1	-10
CC1(C)CC(=O)C2=C(C1)Nc1cc3c(cc1C2c1ccc(F)cc1)OCO3 (centres undefined)	i	-1	12	-4	-11	11
O=C(NC1CCN(Cc2nnnn2CCc2ccccc2)CC1)C1CCCCC1	/	/	5	11	/	/
O=C(CN(Cc1ccccc1)C1=NCCS1)c1ccccc1	i	5	15	10	0	-22
O=C(Nc1ccc(Cl)cc1)c1sccc1-n1cccc1	i	-1	-1	63*	1	-25
Cc1ccc(OCc2nn3c(-c4ccco4)nnc3s2)cc1	i	-1	6	63*	-6	-17
CCOc1ccc2c(C)cc(=O)oc2c1OCC	i	-1	7	45	-15	-13
N#CCc1cc2ccc3cccc4ccc(c1)c2c34	i	22*	5	4	-26	-28
CCOC(=O)c1c(CSC(=N)N)n(-c2ccc(C)cc2)c2cc(Br)c(OC(C)=O)cc12	i	9.4*	127*	-43	37*	5
CCn1c(COc2cc(C)ccc2C(C)C)nnc1SCC(=O)Nc1nccs1	i	11*	0	11	-2	-14
Cc1c(C(=O)NCCc2ccccc2)oc2ccc(S(=O)(=O)N3CCC4(CC3)OCCO4)cc12	i	9.5*	17	-4	-4	-3
CCc1ccc2[nH]c(=O)c(CN(Cc3cccnc3)C(=O)Nc3ccc(OC)cc3)cc2c1	/	/	2	25	/	/
CCCc1nc2oc3ccccc3c(=O)c2c(=O)n1-c1ccc(C)cc1	i	10.0*	8	-6	-9	-12
CCOc1cc(-c2ccc(OCC#N)c(OC)c2)cc(=O)c2c(C)oc(C)c12	/	/	7	8	/	/
Cc1cc(C)nc(SCCC(=O)Nc2ccccc2)n1	i	-5	24	9	88*	-14
COCCOc1cc(NC(=O)c2ccccc2)c(Cl)cc1Cl	/	0	6	-22	1	-22
CCc1ccc2[nH]c(=O)c(CN(C(=O)Nc3ccccc3OC)C3CCCCC3)cc2c1	/	/	6	-13	/	/
COc1ccc(NC(=S)N(Cc2cccnc2)Cc2cc3cccc(C)c3[nH]c2=O)cc1	/	/	14	-9	/	/
N#C/C(=C\c1ccc(N2CCOCC2)c([N+](=O)[O-])c1)c1nc2ccccc2[nH]1	i	-1	30	-22	-19	-7
Cc1ccc(N=Nc2c(=O)[nH]n3c(C)cc(C)nc23)cc1	i	11*	10	-8	-10	-5
COc1ccc(C(CCNC(C)c2ccccc2)C(C)C)cc1 (centres undefined)	i	2	23	15	42*	-17
CC1(C)CC(=O)C2=C(C1)Nc1cc3c(cc1C2c1ccc2c(c1)OCO2)OCO3 (centres undefined)	i	3	7	3	59*	-19
CN(C)S(=O)(=O)c1ccc(-c2csc(N/N=C/c3ccco3)n2)cc1	i	0	47*	-51	-12	-23
Cc1ccc(C(=O)CN(Cc2ccccc2)C2=NCCS2)cc1	i	10*	8	11	-6	-19
SMILES	HSV augment	Wee1 degr inh	EP2 antag	EP2 modulator	NCF1 inh	Furin inh
CC(=O)Nc1cc(C(=O)N2CCc3ccccc3C2)ccc1Sc1ccc(F)cc1	i	3	19	-30	-18	-3
CCCC(=O)N1CCN(S(=O)(=O)c2cc(Cl)ccc2OC)CC1	i	1	9	32	0	-13
CCOC(=O)Cn1nc(C)n(-c2ccccc2)c1=O	i	-1	4	11	0	-19
Cc1ccc2[nH]c(=O)c(CN(Cc3cccnc3)S(=O)(=O)c3ccc(F)cc3)cc2c1	/	/	4	-89	/	/
Cn1c(=O)[nH]c(=O)c2c1nc(N1CCCCC1)n2CC(O)CCl (centres undefined)	/	/	15	-19	/	/
N#C/C(=C\c1ccc(N2CCOCC2)o1)c1nc2ccccc2[nH]1	?	-1	42*	-34	-273	-24
CCOC(=O)c1nc2cc3n(c(CC(C)C)c-2c1C)CC(C)=C3C	i	-1	9	-33	-20	-34
CN(C)c1nc(Oc2ccc(C(=O)OCC(=O)Nc3ccccc3)cc2)nc(N(C)C)n1	i	9.1*	9	13	-23	-8
CN(C)S(=O)(=O)c1ccc(-c2csc(N/N=C/c3ccc(O)cc3)n2)cc1	i	-1	104*	-56	-22	-14
CCC(c1nnnn1Cc1ccc(OC)cc1)N(CCCO)Cc1cc2cc3c(cc2[nH]c1=O)OCO3 (centres undefined)	i	9.2*	3	3	-5	-35
COc1ccc(C(C#N)Nc2ccccc2OC)cc1 (centres undefined)	i	1	0	6	-6	-29
O=C(CSc1nnc(SCc2cccc3ccccc23)s1)N=Nc1c(O)[nH]c2ccccc12	i	0	6	4	32*	-17
Cc1ccc(S(=O)(=O)Nc2ccccc2C(=O)c2ccc(C)c(C)c2)cc1	/	/	45*	4	/	/
CC(=O)Nc1cc(C(=O)N2CCc3ccccc3C2)ccc1Sc1ccc(Cl)cc1	i	9.6*	6	2	-2	-15
COc1ccccc1C1Nc2ccccc2C(OC(C)=O)C1(C)C (centres undefined)	/	/	8	-19	/	/
CCOc1ccc2nc(SCC(=O)Nc3ccccc3OCC)c(C#N)cc2c1	/	/	13	-12	/	/
CCCCOc1ccc2c(C)cc(=O)oc2c1OCCCC	i	0	0	62*	-1	-12
N#C/C(=C\c1ccc(N2CCCCC2)o1)C(=O)Nc1cccc(Br)c1	?	1	12	-32	37*	-19
COc1ccc2[nH]c(=O)c(CN(Cc3ccc(C)cc3)C(=O)Nc3ccccc3OC)cc2c1	/	/	8	61*	/	/
CCc1ccc(NC(=O)CSC2=C(C#N)C(c3ccco3)C3=C(CCCC3=O)N2)cc1 (centres undefined)	i	0	8	-17	-9	-17
COc1ccc(-n2c(CSc3nc(C)cc(C)n3)nnc2SCC(=O)Nc2nccs2)cc1	i	-1	4	20	-3	-23
Cc1cc(C)nc(NC(=O)CSc2ccccn2)n1	i	17*	7	-7	-2	-29

Bioassay records deposited in PubChem by several laboratories.
